# Reference: PubChem BioAssay (Tox21)
# “And” between values parts separate entries of the source, which are not always exact repeats. Identical values can stand only once. A number with no mark means an inactive call. Entries that show only a call come without a potency. The source made the active and inactive calls. Unless noted, calls come from the whole dose curve; as a rule, active = well fitted curve in the direction sought with a large enough effect in the repeat runs; inconclusive = weak or mixed curves; inactive = no such curve, though single readings can be large; an effect the other way counts as inactive or inconclusive.
# Assays:
# [1] = qHTS assay to identify small molecule antagonists of the thyroid receptor (TR) signaling pathway - cell viability counter screen (AID 743064); note: nearly all actives have a fitted effect of over 50% in size; note: potency is the fitted concentration of half-maximal effect
# Procedure, shortened: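 Counter screen for cytotoxicity: compound plus T3 (1 nM final) on GH3.TRE-Luc cells, 23.5 h at 37 °C, then fluorescence viability readout with CellTiter-Fluor.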
# [2] = qHTS assay to identify small molecule antagonists of the thyroid receptor (TR) signaling pathway (AID 743065); note: nearly all actives have a fitted effect of over 55% in size; note: potency is the fitted concentration of half-maximal effect
# Procedure, shortened: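 GH3.TRE-Luc rat pituitary cells (two TREs driving luciferase) were dosed with compound, then stimulated with 1 nM T3 (final) for 23.5 h at 37 C. ONE-Glo luminescence was the read-out, with CellTiter-Fluor fluorescence as the cytotoxicity counter-screen.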
# [3] = qHTS assay to identify small molecule antagonists of the estrogen receptor alpha (ER-alpha) signaling pathway - cell viability counter screen (AID 743074; calls by dose curve;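 note: HEK293 cells carrying ER-alpha-UAS-bla reporter stimulated with 17beta-estradiol; nearly all actives have a fitted effect of over 45% in size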; note: potency is the fitted concentration of half-maximal effect)
# Aromatase (Homo sapiens) = Aromatase (Homo sapiens) (UniProt P11511); experiment: qHTS assay to identify aromatase inhibitors (AID 743083); note: nearly all actives have a fitted effect of over 55% in size; note: potency is the fitted concentration of half-maximal effect
# [4] = qHTS assay to identify aromatase inhibitors - cell viability counter screen (AID 743084);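 note: cells stimulated with testosterone during compound exposure; nearly all actives have a fitted effect of over 55% in size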; note: potency is the fitted concentration of half-maximal effect
# [5] = qHTS assay to identify small molecule that activate the aryl hydrocarbon receptor (AhR) signaling pathway - cell viability counter screen (AID 743086); note: nearly all actives have a fitted effect of over 45% in size; note: potency is the fitted concentration of half-maximal effect
# Procedure, shortened: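 HepG2-AhR-luc (HG2L7.5c1) cells, 4000/well, treated 24 h at 37 C with compound; viability measured as CellTiter-Fluor fluorescence after 30 min in the same wells as the luciferase read.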
# [6] = qHTS assay for small molecule agonists of the antioxidant response element (ARE) signaling pathway - cell viability counter screen (AID 743203; calls by dose curve; note: nearly all actives have a fitted effect of over 55% in size; note: potency is the fitted concentration of half-maximal effect)
# Procedure, shortened: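 Measured in the same wells as the beta-lactamase ARE reporter, this read-out is CellTiter-Glo luminescence from HepG2 ARE-bla cells given compounds for 16 hrs.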
# [7] = qHTS assay for small molecule activators of the heat shock response signaling pathway - cell viability counter screen (AID 743209); note: nearly all actives have a fitted effect of over 50% in size; note: potency is the fitted concentration of half-maximal effect
# Procedure, shortened: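 Same-well multiplex: after 2.5 h room-temperature incubation with LiveBLAzer B/G substrate and fluorescence reading, CellTiter-Glo reagent was added to HSE-bla HeLa cells that had received compound for 5 h at 37 C; luminescence read after 30 min.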
# [8] = target: Estrogen receptor (Homo sapiens) (UniProt P03372); experiment: qHTS assay to identify small molecule agonists of the estrogen receptor alpha (ER-alpha) signaling pathway (AID 743075; calls by dose curve;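 note: HEK293 GripTite cells with ER-alpha and UAS-driven beta-lactamase reporter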; note: potency is the fitted concentration of half-maximal effect); conditions: HEK293 ER-alpha-UAS-bla, beta-lactamase FRET ratio, 18 h; activation: at 70.1 µM (top of the series)
# [9] = target: Estrogen receptor (Homo sapiens) (UniProt P03372); experiment: qHTS assay to identify small molecule agonists of the estrogen receptor alpha (ER-alpha) signaling pathway using the BG1 cell line (AID 743079); conditions: BG1Luc4E2 cells, ERE-luciferase agonist, 22 h; note: nearly all actives have a fitted effect of over 20% in size; note: potency is the fitted concentration of half-maximal effect
# [10] = qHTS assay to identify small molecule antagonists of the estrogen receptor alpha (ER-alpha) signaling pathway using the BG1 cell line (AID 743080; calls by dose curve;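 note: BG1 cells stimulated with 17beta-estradiol alongside compound; nearly all actives have a fitted effect of over 25% in size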; note: potency is the fitted concentration of half-maximal effect)
# Procedure, shortened: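 Quantitative HTS on the Tox21 10K library: BG1 cells with endogenous ER-alpha and ERE-luciferase reporter, 17beta-estradiol stimulation, 21.5 h compound exposure, luminescence endpoint with parallel fluorescence cytotoxicity counter-read.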
# [11] = qHTS assay to identify small molecule antagonists of the estrogen receptor alpha (ER-alpha) signaling pathway using the BG1 cell line - cell viability counter screen (AID 743081);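 note: compound given together with 17beta-estradiol as the ER stimulus; nearly all actives have a fitted effect of over 45% in size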; note: potency is the fitted concentration of half-maximal effect
# [12] = target: Aryl hydrocarbon receptor (Homo sapiens) (UniProt P35869); experiment: qHTS assay to identify small molecule that activate the aryl hydrocarbon receptor (AhR) signaling pathway (AID 743085); note: nearly all actives have a fitted effect of over 15% in size; note: potency is the fitted concentration of half-maximal effect;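 for activation: HG2L7.5c1 human HepG2 liver cells with stably integrated DRE-driven firefly reporter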
# Procedure, shortened: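 Measured in HG2L7.5c1 cells: CellTiter-Fluor signal (30 min incubation, 37C) for viability, then luciferase luminescence (30 min, room temperature). Compound contact time was 24 h at 37C, following a 5 h pre-incubation.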
# [13] = target: Estrogen receptor (Homo sapiens) (UniProt P03372); experiment: qHTS assay to identify small molecule antagonists of the estrogen receptor alpha (ER-alpha) signaling pathway (AID 743069; active = well fitted curve in the direction sought with a large enough effect in the signal ratio in the repeat runs, not every such curve was filed as active; inconclusive = weak or mixed curves, or effect the other way; inactive = no such curve, though single readings can be large or run the other way; the % refers to the signal ratio)
# Procedure, shortened: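 Beta-lactamase FRET fluorescence is read after 2 hr at room temperature with LiveBLAzer B/G substrate. Before that, ER-alpha-bla HEK293 cells sit 4 hr after plating, then receive compound plus 17beta-estradiol and incubate 18 hr at 37C.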
# [14] = qHTS assay to identify small molecule antagonists of the peroxisome proliferator-activated receptor gamma (PPARg) signaling pathway - cell viability counter screen (AID 743194); note: nearly all actives have a fitted effect of over 55% in size; note: potency is the fitted concentration of half-maximal effect
# Procedure, shortened: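 Cytotoxicity counter screen in PPARg-bla HEK293H cells, same wells as reporter assay. Compounds plus 50 nM rosiglitazone (final) for 17 h at 37 C, then viability read by CellTiter-Glo luminescence.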
# [15] = qHTS assay for small molecule activators of the heat shock response signaling pathway (AID 743210; active = well fitted activation curve with a large enough effect in the signal ratio in the repeat runs, with a control signal flat, not every such curve was filed as active; inconclusive = weak or mixed curves; the % refers to the signal ratio; note: potency is the fitted concentration of half-maximal effect;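 for activation: HeLa cells with beta-lactamase reporter driven by heat shock elements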)
# Procedure, shortened: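 Beta-lactamase reporter read-out: FRET substrate fluorescence after 2.5 h at RT, following 5 h compound treatment at 37 C of HeLa cells carrying HSE-driven bla reporter; quantitative HTS format.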
# [16] = target: Peroxisome proliferator-activated receptor gamma (Homo sapiens) (UniProt P37231); experiment: qHTS assay to identify small molecule agonists of the peroxisome proliferator-activated receptor gamma (PPARg) signaling pathway (AID 743094; active = well fitted activation curve with a large enough effect in the signal ratio in the repeat runs, not every such curve was filed as active; inconclusive = weak or mixed curves, or effect the other way; inactive = no such curve, though single readings can be large or run the other way; the % refers to the signal ratio)
# Procedure, shortened: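 Cell-based bla reporter, HEK293H background, PPARg-driven UAS. Pre-incubation 5 h, 37C, 5% CO2. Compound 17 h, 37C. Substrate 1 h RT; fluorescence.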
# [17] = qHTS assay for small molecule agonists of the antioxidant response element (ARE) signaling pathway (AID 743202; active = well fitted activation curve with a large enough effect in the signal ratio in the repeat runs, not every such curve was filed as active; inconclusive = weak or mixed curves, or effect the other way; inactive = no such curve, though single readings can be large or run the other way; the % refers to the signal ratio; note: potency is the fitted concentration of half-maximal effect)
# Procedure, shortened: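 HepG2 ARE-bla reporter line, 2,000 cells/well; 5 h preincubation 37 C/5% CO2; compound (DMSO) 16 h 37 C; B/G FRET substrate 2 h RT; fluorescence intensity.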
# [18] = system: thyroid hormone receptor (rat, GH3 cells); experiment: qHTS assay to identify small molecule agonists of the thyroid receptor (TR) signaling pathway (AID 743066; calls by dose curve)
# [19] = target: Peroxisome proliferator-activated receptor gamma (Homo sapiens) (UniProt P37231); experiment: qHTS assay to identify small molecule antagonists of the peroxisome proliferator-activated receptor gamma (PPARg) signaling pathway (AID 743191; calls by dose curve; note: nearly all actives have a fitted effect of over 30% in size)
# Procedure, shortened: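 GeneBLAzer PPARg UAS-bla HEK293H cells, 5 h post-plating, exposed to compounds 17 h at 37C. LiveBLAzer B/G FRET substrate added for 1 h at room temperature; beta-lactamase reporter read by fluorescence intensity.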
# Sequence of Aryl hydrocarbon receptor (Homo sapiens) (P35869 whole entry, looked up): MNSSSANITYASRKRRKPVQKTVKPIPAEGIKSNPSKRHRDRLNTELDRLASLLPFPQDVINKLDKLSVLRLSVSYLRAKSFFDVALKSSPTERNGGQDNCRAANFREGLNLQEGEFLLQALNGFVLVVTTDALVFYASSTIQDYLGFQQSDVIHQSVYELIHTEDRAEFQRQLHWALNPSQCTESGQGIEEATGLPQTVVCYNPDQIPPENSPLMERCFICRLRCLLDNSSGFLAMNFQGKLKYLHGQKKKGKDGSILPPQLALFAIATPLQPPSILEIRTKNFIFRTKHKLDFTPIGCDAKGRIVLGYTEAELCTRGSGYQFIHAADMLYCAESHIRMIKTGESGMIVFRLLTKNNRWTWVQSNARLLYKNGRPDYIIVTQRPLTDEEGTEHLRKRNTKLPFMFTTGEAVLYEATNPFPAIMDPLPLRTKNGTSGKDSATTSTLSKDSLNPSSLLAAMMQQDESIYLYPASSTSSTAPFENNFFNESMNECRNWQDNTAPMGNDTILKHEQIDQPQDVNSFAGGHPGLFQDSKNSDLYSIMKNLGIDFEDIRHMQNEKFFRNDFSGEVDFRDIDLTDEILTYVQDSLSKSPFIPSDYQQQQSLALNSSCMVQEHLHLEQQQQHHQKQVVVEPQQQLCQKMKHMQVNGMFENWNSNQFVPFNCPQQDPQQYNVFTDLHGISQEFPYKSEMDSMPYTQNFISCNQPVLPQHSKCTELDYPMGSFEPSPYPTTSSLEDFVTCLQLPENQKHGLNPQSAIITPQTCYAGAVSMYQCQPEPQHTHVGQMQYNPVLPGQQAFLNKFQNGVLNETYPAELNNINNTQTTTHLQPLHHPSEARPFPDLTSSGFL
# Sequence of Aromatase (Homo sapiens) (P11511 whole entry, looked up): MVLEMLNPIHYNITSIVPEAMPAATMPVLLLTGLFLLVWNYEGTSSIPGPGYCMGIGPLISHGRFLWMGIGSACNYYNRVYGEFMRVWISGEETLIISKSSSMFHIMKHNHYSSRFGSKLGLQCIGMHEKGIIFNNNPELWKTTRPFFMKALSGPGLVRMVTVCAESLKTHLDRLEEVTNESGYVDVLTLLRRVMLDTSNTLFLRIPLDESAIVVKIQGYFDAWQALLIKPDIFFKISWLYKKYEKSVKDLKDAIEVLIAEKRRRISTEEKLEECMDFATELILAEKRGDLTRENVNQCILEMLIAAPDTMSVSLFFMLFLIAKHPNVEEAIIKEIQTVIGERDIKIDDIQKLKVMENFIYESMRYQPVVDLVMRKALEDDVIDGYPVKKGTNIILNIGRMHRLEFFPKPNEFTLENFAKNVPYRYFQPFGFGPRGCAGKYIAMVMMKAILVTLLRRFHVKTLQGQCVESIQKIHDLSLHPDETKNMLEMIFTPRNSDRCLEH
# Sequence of Peroxisome proliferator-activated receptor gamma (Homo sapiens) (P37231 whole entry, looked up): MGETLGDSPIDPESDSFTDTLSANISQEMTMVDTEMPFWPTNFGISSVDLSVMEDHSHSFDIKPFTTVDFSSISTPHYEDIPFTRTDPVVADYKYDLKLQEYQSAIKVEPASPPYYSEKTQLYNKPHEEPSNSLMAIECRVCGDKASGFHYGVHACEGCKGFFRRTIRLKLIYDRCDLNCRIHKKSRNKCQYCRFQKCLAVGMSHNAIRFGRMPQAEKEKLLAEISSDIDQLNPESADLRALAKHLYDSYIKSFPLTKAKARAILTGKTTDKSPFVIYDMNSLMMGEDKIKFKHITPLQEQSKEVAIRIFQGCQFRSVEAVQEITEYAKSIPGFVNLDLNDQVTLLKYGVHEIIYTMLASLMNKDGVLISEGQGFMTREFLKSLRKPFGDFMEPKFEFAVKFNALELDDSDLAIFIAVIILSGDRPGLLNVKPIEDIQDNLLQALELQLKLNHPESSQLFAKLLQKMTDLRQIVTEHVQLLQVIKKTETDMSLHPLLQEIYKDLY
# Sequence of Estrogen receptor (Homo sapiens) (P03372 whole entry, looked up): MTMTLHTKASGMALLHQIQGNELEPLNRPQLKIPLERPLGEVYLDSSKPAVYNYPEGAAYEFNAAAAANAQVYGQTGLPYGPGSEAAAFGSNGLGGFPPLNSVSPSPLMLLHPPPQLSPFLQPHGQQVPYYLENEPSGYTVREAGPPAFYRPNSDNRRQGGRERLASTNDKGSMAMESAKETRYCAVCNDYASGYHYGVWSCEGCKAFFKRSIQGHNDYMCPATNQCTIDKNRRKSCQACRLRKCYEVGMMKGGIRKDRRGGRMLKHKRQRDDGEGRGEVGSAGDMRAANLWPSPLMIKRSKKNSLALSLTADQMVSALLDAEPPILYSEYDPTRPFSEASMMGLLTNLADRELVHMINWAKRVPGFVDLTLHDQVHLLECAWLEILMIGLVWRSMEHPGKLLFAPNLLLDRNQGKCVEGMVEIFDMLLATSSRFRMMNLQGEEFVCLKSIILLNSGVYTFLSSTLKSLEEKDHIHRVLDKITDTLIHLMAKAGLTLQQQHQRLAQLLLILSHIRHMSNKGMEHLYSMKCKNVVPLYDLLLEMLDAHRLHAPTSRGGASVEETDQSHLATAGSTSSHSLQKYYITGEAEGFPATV
compound,measurement,setting,value
CC(C)(C)c1ccc(C(=O)CCCN2CCC(OC(c3ccccc3)c3ccccc3)CC2)cc1,Potency,[1],11.9 µM (active)
same,Potency,[2],13.3 µM (active)
same,Potency,[3],23.9 µM (active)
same,Potency,Aromatase (Homo sapiens),inactive
same,Potency,[4],inactive
same,Potency,[5],inactive
same,Potency,[6],29.8 µM (active)
same,Potency,[7],29.8 µM (active)
CCCCCCCCOc1ccccc1C(=O)Nc1ccc(C(=O)OCC[N+](C)(CC)CC)cc1,Potency,[1],26.6 µM (active)
same,Potency,[2],26.6 µM (active)
same,Potency,[3],inactive
same,Potency,[8],inactive
same,activation,[9]; at 70.3 µM (top of the series),-29.5%
same,Potency,[10],inactive
same,Potency,[11],inactive
same,Potency,Aromatase (Homo sapiens),inactive
same,Potency,[4],inactive
same,Potency,[12],inactive
same,Potency,[5],inactive
same,Potency,[6],29.8 µM (active)
COCCCC/C(=N\OCCN)c1ccc(C(F)(F)F)cc1,Potency,[1],13.3 µM (active)
same,Potency,[2],11.9 µM (active)
same,Potency,[13],inactive
same,Potency,[8],inactive
same,activation,[9]; at 70.3 µM (top of the series),-27%
same,Potency,[10],inactive
same,Potency,[11],inactive
same,Potency,Aromatase (Homo sapiens),21.1 µM (active)
same,Potency,[4],inactive
same,Potency,[12],inactive
same,Potency,[14],inactive
same,Potency,[6],inactive
same,Potency,[7],inactive
same,Potency,[15],inactive
[Cl][Bi]([Cl])([c]1ccccc1)([c]1ccccc1)[c]1ccccc1,Potency,[1],1.71 µM (active)
same,Potency,[2],0.682 µM (active)
same,Potency,[3],48.7 µM (active)
same,Potency,[8],6.13 µM [inconclusive] (active)
same,Potency,[11],60.8 µM (active)
same,Potency,Aromatase (Homo sapiens),6.82 µM (active)
same,Potency,[4],7.65 µM (active)
same,Potency,[12],inactive
same,Potency,[5],19.2 µM (active)
same,Potency,[14],3.45 µM (active)
same,Potency,[7],48.7 µM (active)
CCCCCCCCNC(C)C(O)c1ccc(SC(C)C)cc1 (stereo not drawn),Potency,[1],5.31 µM (active)
same,Potency,[2],5.96 µM (active)
same,Potency,[3],9.52 µM (active)
same,Potency,Aromatase (Homo sapiens),29.8 µM (active)
same,Potency,[5],23.7 µM (active)
same,Potency,[16],inactive
same,Potency,[14],23.7 µM (active)
same,Potency,[7],18.8 µM (active)
CCN1/C(=C/C=C/c2sc3ccccc3[n+]2CC)Sc2ccccc21,Potency,[1],1.68 µM (active)
same,Potency,[2],0.841 µM (active)
same,Potency,[3],10.7 µM (active)
same,Potency,[10],2.98 µM (active)
same,Potency,[11],9.44 µM (active)
same,Potency,Aromatase (Homo sapiens),1.5 µM (active)
same,Potency,[4],5.96 µM (active)
same,Potency,[12],2.66 µM (active)
same,Potency,[5],6.68 µM (active)
same,Potency,[14],14.6 µM (active)
same,Potency,[17],1.16 µM (active)
same,Potency,[6],13 µM (active)
same,Potency,[7],13 µM (active)
CC(C)c1ccc2c(c1)CC[C@H]1[C@](C)(CN)CCC[C@]21C,Potency,[1],10.9 µM (active)
same,Potency,[2],12.2 µM (active)
same,Potency,[3],49 µM (active)
same,Potency,Aromatase (Homo sapiens),19.3 µM (active)
same,Potency,[4],24.3 µM (active)
same,Potency,[12],inactive
same,Potency,[5],54.5 µM (active)
same,Potency,[14],11 µM (active)
same,Potency,[6],6.86 µM (active)
same,Potency,[7],19.5 µM (active)
CN1CCN(CCC(=O)N2c3ccccc3Sc3ccc(C(F)(F)F)cc32)CC1,Potency,[1],11.9 µM (active)
same,Potency,[2],26.6 µM (active)
same,Potency,[13],inactive
same,Potency,[8],inactive
same,activation,[9]; at 70.3 µM (top of the series),-0.0617%
same,Potency,[10],inactive
same,Potency,Aromatase (Homo sapiens),inactive
same,Potency,[4],inactive
same,Potency,[12],inactive
same,Potency,[5],18.8 µM (active)
same,Potency,[16],inactive
same,Potency,[14],33.5 µM (active)
same,Potency,[6],29.8 µM (active)
same,Potency,[7],inactive
same,Potency,[15],inactive
CCCCCCCCOC(=O)c1ccc(O)cc1,Potency,[9],7.67 µM (active) and 17.2 µM (active)
Cc1cccc(CN2CCN(C(c3ccccc3)c3ccc(Cl)cc3)CC2)c1 (stereo not drawn),activation,[9]; at 32.5 µM (top of the series),-3.05%
CCCCCCCCCCCCCCCC[N+](C)(C)CCN(Cc1ccc(OC)cc1)c1ncccn1,activation,[9]; at 32.5 µM (top of the series),-16.9%
O=C1C=CC(=O)N1,activation,[9]; at 95 µM (top of the series),-8.49%
N#CSc1ccc(N)c([N+](=O)[O-])c1,activation,[9]; at 95 µM (top of the series),-0.741%
Cc1cc(=O)oc2cc(N(C)C)ccc12,Potency,[2],inactive
same,Potency,[18],inactive
same,Potency,[3],inactive
same,Potency,Aromatase (Homo sapiens),inactive
same,Potency,[14],inactive
same,Potency,[6],inactive
same,Potency,[7],inactive
same,Potency,[15],34.7 µM (active)
CN(C)c1ccc(SC#N)cc1,Potency,[18],inactive
same,Potency,[3],inactive
same,Potency,[8],inactive
same,Potency,[9],61.1 µM (active)
same,Potency,[10],inactive
same,Potency,[11],inactive
same,Potency,Aromatase (Homo sapiens),inactive
same,Potency,[4],inactive
same,Potency,[5],inactive
same,Potency,[16],inactive
same,Potency,[6],inactive
same,Potency,[7],inactive
Cc1cc(N)c(S(=O)(=O)O)cc1Cl,Potency,[2],inactive
same,Potency,[18],inactive
same,Potency,[3],inactive
same,Potency,[11],inactive
same,Potency,Aromatase (Homo sapiens),inactive
same,Potency,[4],inactive
same,Potency,[5],inactive
same,Potency,[14],inactive
same,Potency,[17],inactive
same,Potency,[6],inactive
same,Potency,[7],inactive
same,Potency,[15],inactive
CCC1OCC(COc2ccc(Oc3ccccc3)cc2)O1 (stereo not drawn),Potency,[1],inactive
same,Potency,[3],inactive
same,Potency,[11],inactive
same,Potency,Aromatase (Homo sapiens),inactive
same,Potency,[4],inactive
same,Potency,[5],inactive
same,Potency,[16],inactive
same,Potency,[19],inactive
same,Potency,[14],inactive
same,Potency,[17],61.1 µM (active)
same,Potency,[6],inactive
O=C(N/N=C/c1ccccc1O)c1ccncc1,Potency,[2],29.8 µM (active)
same,Potency,[3],inactive
same,Potency,[10],18.8 µM (active)
same,Potency,[11],inactive
same,Potency,Aromatase (Homo sapiens),5.96 µM (active)
same,Potency,[14],inactive
CN(C)[C@@H]1C(=O)C(C(N)=O)=C(O)[C@@]2(O)C(=O)C3=C(O)c4c(O)ccc(Cl)c4[C@@H](O)[C@H]3C[C@@H]12,Potency,[2],inactive
same,Potency,[18],inactive
same,Potency,[3],inactive
same,Potency,[11],inactive
same,Potency,Aromatase (Homo sapiens),inactive
same,Potency,[4],inactive
same,Potency,[12],inactive
same,Potency,[5],inactive
same,Potency,[16],inactive
same,Potency,[14],inactive
same,Potency,[6],inactive
same,Potency,[7],inactive
same,Potency,[15],inactive
